These results are taken from the supplement of paper PMC8007513.

Structures can show the parent of a compound that is named as a salt. ± gives the standard error. The campaign covered roughly 1,300 compounds. About 130 (10%) showed an effect of 50% or more. Shown is part of a subset that was picked to be rich in strong results.

This assay relates to Trichoderma virens ATCC 9645. Nature of the assay: growth yield (OD600) with compound + IPBC relative to untreated control; higher = less growth inhibition. To be noted: compound concentration: 100 uM, IPBC concentration: 200 ng/ml. In outline: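 Plates were read for OD600 at 40 h and 72 h after Trichoderma virens ATCC 9645 spores (15,000 spores ml^−1 in potato dextrose broth) were grown at 30 °C with library compounds at 100 μM final, with or without a biocide at 200 ng ml^−1. Growth is stated relative to the control with neither agent, as the mean of duplicate screens.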

With `C[C@]12C/C(=C/O)C(=O)C[C@@H]1CC[C@@H]1[C@@H]2CC[C@@]2(C)[C@H]1CC[C@]2(C)O` [Oxymetholone] + CCCCNC(=O)OCC#CI [3-iodo-2-propynyl butylcarbamate (IPBC)], the growth yield (40 h) came to 112 ± 14% and the growth yield (72 h) worked out at 105 ± 9.2%.

For the molecule `Oc1ncnc2[nH]ncc12` [Allopurinol] + CCCCNC(=O)OCC#CI [3-iodo-2-propynyl butylcarbamate (IPBC)], the growth yield runs as follows: (40 h) 93.4 ± 4.8%; (72 h) 94.28 ± 0.32%.

`Cc1cc(N)c2ccccc2[n+]1CCCCCCCCCC[n+]1c(C)cc(N)c2ccccc21` [Dequalinium dichloride] + CCCCNC(=O)OCC#CI [3-iodo-2-propynyl butylcarbamate (IPBC)]: the growth yield (40 h) is 3.81% and the growth yield (72 h) was found to be 2.94%.

With `COc1ncnc(NS(=O)(=O)c2ccc(N)cc2)c1OC` [Sulfadoxine] + CCCCNC(=O)OCC#CI [3-iodo-2-propynyl butylcarbamate (IPBC)], the growth yield was determined as 72.6 ± 2.4% (40 h) and 84.7 ± 2.7% (72 h).

For `Cc1[nH]cnc1CN1CCc2c(c3ccccc3n2C)C1=O` [Alosetron hydrochloride] + CCCCNC(=O)OCC#CI [3-iodo-2-propynyl butylcarbamate (IPBC)], the growth yield is 85.5 ± 1.3% (40 h) and 87.89 ± 0.21% (72 h).

Take `CC(C)(C)NC[C@@H](O)COc1cccc2c1CCCC2=O` [(+) -Levobunolol hydrochloride] + CCCCNC(=O)OCC#CI [3-iodo-2-propynyl butylcarbamate (IPBC)]: the growth yield is, setting by setting: (40 h) 97.8 ± 16%; (72 h) 99.1 ± 12%.

In the case of `CN(CCCCCCCCCCN(C)C(=O)Oc1cccc([N+](C)(C)C)c1)C(=O)Oc1cccc([N+](C)(C)C)c1` [Demecarium bromide] + CCCCNC(=O)OCC#CI [3-iodo-2-propynyl butylcarbamate (IPBC)], the growth yield (40 h) was 3.97 ± 0.16% and the growth yield (72 h) came to 2.73%.

Take `CN(C)C(=O)Oc1cccc([N+](C)(C)C)c1` [Neostigmine bromide] + CCCCNC(=O)OCC#CI [3-iodo-2-propynyl butylcarbamate (IPBC)]: the growth yield reads like this: (40 h) 83.4 ± 1.1%; (72 h) 92.19 ± 0.52%.

Consider `CCN(C)C(=O)Oc1cccc([C@H](C)N(C)C)c1` [Rivastigmine] + CCCCNC(=O)OCC#CI [3-iodo-2-propynyl butylcarbamate (IPBC)], for which the growth yield was determined as 97.1 ± 4% (40 h) and 95.1 ± 3.7% (72 h).

For the molecule `C=C1c2cccc(O)c2C(=O)C2=C(O)[C@]3(O)C(=O)C(C(N)=O)=C(O)[C@@H](N(C)C)[C@@H]3[C@@H](O)[C@H]12` [Methacycline hydrochloride] + CCCCNC(=O)OCC#CI [3-iodo-2-propynyl butylcarbamate (IPBC)], the growth yield by setting is: (40 h) 94.2 ± 1.8%; (72 h) 93.7 ± 0.94%.

Turning to `C[C@]1(Cn2ccnn2)[C@H](C(=O)O)N2C(=O)C[C@H]2S1(=O)=O` [Tazobactam] + CCCCNC(=O)OCC#CI [3-iodo-2-propynyl butylcarbamate (IPBC)], the growth yield stood at 84.5 ± 0.95% (40 h) and 87.15 ± 0.32% (72 h).

For `CCCCOc1ccc(OCCCN2CCOCC2)cc1` [Pramoxine hydrochloride] + CCCCNC(=O)OCC#CI [3-iodo-2-propynyl butylcarbamate (IPBC)], the growth yield worked out at 80.1 ± 2.2% (40 h) and 94 ± 3.1% (72 h).

For the molecule `COc1cc2ncnc(Nc3ccc(F)c(Cl)c3)c2cc1OCCCN1CCOCC1` [Gefitinib] + CCCCNC(=O)OCC#CI [3-iodo-2-propynyl butylcarbamate (IPBC)], the growth yield runs as follows: (40 h) 16.4 ± 5.2%; (72 h) 10.5 ± 0.63%.

As to `C#Cc1cccc(Nc2ncnc3cc(OCCOC)c(OCCOC)cc23)c1` [Erlotinib] + CCCCNC(=O)OCC#CI [3-iodo-2-propynyl butylcarbamate (IPBC)], the growth yield is, setting by setting: (40 h) 98.2 ± 11%; (72 h) 99.3 ± 3%.

In the case of `C[C@]12C[C@H](O)[C@H]3[C@@H](CCC4=CC(=O)CC[C@@]43C)[C@@H]1CC[C@@H]2C(=O)CO` [Corticosterone] + CCCCNC(=O)OCC#CI [3-iodo-2-propynyl butylcarbamate (IPBC)], the growth yield (40 h) is 94.2 ± 7.8% and the growth yield (72 h) worked out at 96.6 ± 5.6%.

With `CCCN1CCCC[C@H]1C(=O)Nc1c(C)cccc1C` [Ropivacaine hydrochloride] + CCCCNC(=O)OCC#CI [3-iodo-2-propynyl butylcarbamate (IPBC)], the growth yield is 88.5 ± 1.4% (40 h) and 91.98 ± 0.1% (72 h).

On to `C[C@]12C=CC(=O)C=C1CC[C@@H]1[C@@H]2[C@@H](O)C[C@@]2(C)[C@H]1CC[C@]2(O)C(=O)CO` [Prednisolone] + CCCCNC(=O)OCC#CI [3-iodo-2-propynyl butylcarbamate (IPBC)], for which the growth yield reads like this: (40 h) 82.8 ± 2.1%; (72 h) 92.5 ± 0.42%.

Regarding `NC(Cc1cc(I)c(Oc2cc(I)c(O)c(I)c2)c(I)c1)C(=O)O` (stereo unspecified) [Thyroxine (L)] + CCCCNC(=O)OCC#CI [3-iodo-2-propynyl butylcarbamate (IPBC)], the growth yield stood at 100 ± 11% (40 h) and 98.8 ± 9% (72 h).

As to `N[C@@H](Cc1cc(I)c(Oc2ccc(O)c(I)c2)c(I)c1)C(=O)O` [Liothyronine] + CCCCNC(=O)OCC#CI [3-iodo-2-propynyl butylcarbamate (IPBC)], the growth yield reads like this: (40 h) 93.1 ± 10%; (72 h) 98.1 ± 6.4%.

As to `O=C(O)Cc1cc(I)c(Oc2ccc(O)c(I)c2)c(I)c1` [Tiratricol, 3,3',5-triiodothyroacetic acid] + CCCCNC(=O)OCC#CI [3-iodo-2-propynyl butylcarbamate (IPBC)], the growth yield was determined as 44 ± 1.8% (40 h) and 73.41 ± 0.63% (72 h).

On to `CCN(CC)CCNc1ccc(CO)c2sc3ccccc3c(=O)c12` [Hycanthone] + CCCCNC(=O)OCC#CI [3-iodo-2-propynyl butylcarbamate (IPBC)], for which the growth yield was found to be 124 ± 2.7% (40 h) and 120 ± 0.63% (72 h).

As for `COc1cc(NC(C)CCCN)c2ncccc2c1` (stereo unspecified) [Primaquine diphosphate] + CCCCNC(=O)OCC#CI [3-iodo-2-propynyl butylcarbamate (IPBC)], the growth yield reads like this: (40 h) 73.7 ± 11%; (72 h) 117.7 ± 1.1%.

Take `COc1ccc(OC)c(C(O)CNC(=O)CN)c1` (stereo unspecified) [Midodrine hydrochloride] + CCCCNC(=O)OCC#CI [3-iodo-2-propynyl butylcarbamate (IPBC)]: the growth yield came out at 96.1 ± 4.3% (40 h) and 104 ± 2.1% (72 h).

As for `CCCC(C)(COC(N)=O)COC(=O)NC(C)C` (stereo unspecified) [Carisoprodol] + CCCCNC(=O)OCC#CI [3-iodo-2-propynyl butylcarbamate (IPBC)], the growth yield turned out to be 84.8 ± 5.1% (40 h) and 92.7 ± 5.5% (72 h).

Consider `CC(CCc1ccccc1)NCC(O)c1ccc(O)c(C(N)=O)c1` (stereo unspecified) [Labetalol hydrochloride] + CCCCNC(=O)OCC#CI [3-iodo-2-propynyl butylcarbamate (IPBC)], for which the growth yield came out at 73.38 ± 0.32% (40 h) and 87.15 ± 0.1% (72 h).

As for `CCCCCCCCCCCCCCCC[N+](C)(C)CCN(Cc1ccc(OC)cc1)c1ncccn1` [Thonzonium bromide] + CCCCNC(=O)OCC#CI [3-iodo-2-propynyl butylcarbamate (IPBC)], the growth yield runs as follows: (40 h) 3.34 ± 0.16%; (72 h) 2.62 ± 0.1%.

On to `CN(C)CCN(Cc1ccc(Cl)cc1)c1ccccn1` [Chloropyramine hydrochloride] + CCCCNC(=O)OCC#CI [3-iodo-2-propynyl butylcarbamate (IPBC)], for which the growth yield turned out to be 76.1 ± 1.1% (40 h) and 92.3 ± 2.3% (72 h).

As to `COc1ccc(CN(CCN(C)C)c2ccccn2)cc1` [Pyrilamine maleate] + CCCCNC(=O)OCC#CI [3-iodo-2-propynyl butylcarbamate (IPBC)], the growth yield (40 h) came to 82.8 ± 4.6% and the growth yield (72 h) came to 92.4 ± 4.9%.

Consider `COC(c1ccccc1)(c1ccccc1)[C@H](Oc1nc(C)cc(C)n1)C(=O)O` [Ambrisentan] + CCCCNC(=O)OCC#CI [3-iodo-2-propynyl butylcarbamate (IPBC)], for which the growth yield (40 h) is 89.3 ± 5.7% and the growth yield (72 h) is 93.9 ± 3.9%.

Consider `NC(=O)N1c2ccccc2CC(=O)c2ccccc21` [Oxcarbazepine] + CCCCNC(=O)OCC#CI [3-iodo-2-propynyl butylcarbamate (IPBC)], for which the growth yield turned out to be 83.4 ± 2.4% (40 h) and 92.9 ± 1.9% (72 h).

In the case of `CC(C)N1CCN(c2ccc(OCC3COC(Cn4cncn4)(c4ccc(Cl)cc4Cl)O3)cc2)CC1` (stereo unspecified) [Terconazole] + CCCCNC(=O)OCC#CI [3-iodo-2-propynyl butylcarbamate (IPBC)], the growth yield (40 h) is 69.9 ± 2.5% and the growth yield (72 h) turned out to be 87 ± 1.3%.

For the molecule `CCC(C)n1ncn(-c2ccc(N3CCN(c4ccc(OCC5COC(Cn6cncn6)(c6ccc(Cl)cc6Cl)O5)cc4)CC3)cc2)c1=O` (stereo unspecified) [Itraconazole] + CCCCNC(=O)OCC#CI [3-iodo-2-propynyl butylcarbamate (IPBC)], the growth yield (40 h) came out at 14.3 ± 1.9% and the growth yield (72 h) was found to be 11.3 ± 1.7%.

On to `CC(=O)N1CCN(c2ccc(OCC3COC(Cn4ccnc4)(c4ccc(Cl)cc4Cl)O3)cc2)CC1` (stereo unspecified) [Ketoconazole] + CCCCNC(=O)OCC#CI [3-iodo-2-propynyl butylcarbamate (IPBC)], for which the growth yield (40 h) came to 3.34 ± 0.48% and the growth yield (72 h) was 2.52 ± 0.42%.

For the molecule `CC[C@@H]([C@H](C)O)n1ncn(-c2ccc(N3CCN(c4ccc(OC[C@@H]5CO[C@@](Cn6cncn6)(c6ccc(F)cc6F)C5)cc4)CC3)cc2)c1=O` [Posaconazole] + CCCCNC(=O)OCC#CI [3-iodo-2-propynyl butylcarbamate (IPBC)], the growth yield (40 h) came out at 3.97 ± 1.4% and the growth yield (72 h) is 3.78 ± 1.7%.

In the case of `C[N+]1([O-])[C@@H]2C[C@@H](OC(=O)[C@H](CO)c3ccccc3)C[C@H]1[C@@H]1O[C@@H]12` (stereo partly specified) [Scopolamin-N-oxide hydrobromide] + CCCCNC(=O)OCC#CI [3-iodo-2-propynyl butylcarbamate (IPBC)], the growth yield was 103 ± 2.2% (40 h) and 102 ± 1.1% (72 h).

Turning to `CC(C)c1cccc(C(C)C)c1O` [Propofol] + CCCCNC(=O)OCC#CI [3-iodo-2-propynyl butylcarbamate (IPBC)], the growth yield turned out to be 101 ± 2.9% (40 h) and 98.4 ± 1.3% (72 h).

In the case of `CO[C@@]1(NC(=O)C2SC(=C(C(N)=O)C(=O)O)S2)C(=O)N2C(C(=O)O)=C(CSc3nnnn3C)CS[C@@H]21` (stereo partly specified) [Cefotetan] + CCCCNC(=O)OCC#CI [3-iodo-2-propynyl butylcarbamate (IPBC)], the growth yield by setting is: (40 h) 94.8 ± 2.4%; (72 h) 96.5 ± 1.9%.

Regarding `NS(=O)(=O)c1cc2c(cc1C(F)(F)F)NCNS2(=O)=O` [Hydroflumethiazide] + CCCCNC(=O)OCC#CI [3-iodo-2-propynyl butylcarbamate (IPBC)], the growth yield by setting is: (40 h) 89.1 ± 1.1%; (72 h) 92.4 ± 0.73%.
